Screening results as filed in PubChem.
The list is not random: actives were taken first. Their share in the collection is about 2.3%.
pAkt inh = Akt phosphorylation inhibition; Neuro2A IGF-stimulated pAkt S473 HTRF, 20 min; hits give low values; activity change, % for hits at 50 µM; actives 0.32% (n = 360,000); AID 651550; in the data active = activity change below about -80%; inconclusive = mostly about -51% to -80%
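Single-point screen (50 µM final compound) in Neuro2A cells stimulated 20 min with 6 nM IGF at 37 deg C. After lysis, Ser473-phosphorylated Akt read by HTRF (ex 330 nm, em 615/665 nm) as the 665/615 ratio.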
FUS yeast rescue = rescues growth of FUS-expressing yeast. S. cerevisiae FUS-expressing, growth rescue, OD600, 24 h. Potency, µM (top dose mostly 76.6 µM), hits mostly activators. actives 0.24% (n = 390,000); also: nearly all actives have a fitted effect of over 55% in size
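S. cerevisiae expressing FUS from galactose induction served as the toxicity model. Growth after 24hr at 30C, read as absorbance at 600 nm, indicates suppression of toxicity; compounds dosed at several concentrations.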
TDP-43 yeast inh = TDP-43 toxicity inhibition in yeast. TDP-43 expressing yeast growth rescue, BacTiter-Glo, 24 h. Potency, µM (titrated, usually from 46.1 µM), usual class: activators. actives 1.8% (n = 410,000); also: nearly all actives have a fitted effect of over 50% in size
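Yeast expressing TDP-43 (pregrown in raffinose, seeded at OD600=0.02 in galactose medium) exposed to compounds 24 hr at 30 deg C. Growth read by BacTiter-Glo luminescence; rescue of toxicity appears as increased signal.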
Abeta yeast res = compounds reversing amyloid beta toxicity in yeast | yeast expressing A-beta42, growth rescue, OD600, 48 h; response scale: 0% DMSO, 100% iron-clioquinol control | Potency, µM (highest dose often 46.1 µM), most hits filed as activators | actives 0.063% (n = 410,000) | AID 1347071; also: nearly all actives have a fitted effect of over 55% in size
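Yeast A-beta toxicity model in growth medium with pinned compounds, 48 h at 30 C; growth read as absorbance at 600 nm. Normalized to FeCl3/clioquinol equimolar mix (positive) and DMSO (negative).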
aSyn yeast inh = rescues yeast growth from alpha-synuclein toxicity. Yeast expressing alpha-synuclein, growth rescue, BacTiter-Glo, 24 h. Potency, µM (top dose mostly 46.1 µM), most hits filed as activators. actives 0.14% (n = 370,000). AID 652106; also: nearly all actives have a fitted effect of over 65% in size
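Screening used galactose-induced yeast with toxic alpha-synuclein levels, exposed to compound for 24 hr at 30 deg C. Cell growth, read with BacTiter-Glo luminescence, gave the measured signal.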
Numbers stand for hits; – = inactive; ? = inconclusive; · = no result given; [ ] = another dose, or the depositor's remark. Unless noted, calls follow the shape of the dose curve; as a rule, active = well fitted curve in the direction sought with a large enough effect; inconclusive = small, poorly fitted or top-dose-only effect, or another doubt; inactive = no such curve, though single readings can be large; an effect the other way counts as inactive or inconclusive.

SMILES | pAkt inh | FUS yeast rescue | TDP-43 yeast inh | Abeta yeast res | aSyn yeast inh
COC(=O)CN1C(=O)C(C)(C)c2cc(S(=O)(=O)Nc3ccc(C(C)C)cc3)ccc21 | · | ? | – | – | ·
Cc1ccc(-c2ccc(=O)n(CC(=O)Nc3ccc(C(C)C)cc3)n2)cc1 | · | – | ? | – | ·
COc1ccccc1CN1CC(C(=O)NCCCc2ccc(F)cc2)CCC1=O (configuration not stated) | – | 16µM | – | – | –
Cc1ccc(NC(=O)c2ccc(N(Cc3ccccc3)S(C)(=O)=O)cc2)cc1 | · | – | – | – | ·
COc1ccc(C(=O)C=Cc2ccc3c(c2)OCO3)cc1OC | – | – | 14.1µM | – | –
O=[N+]([O-])c1ccc(CNc2ccc(F)cc2)s1 | – | – | 12.6µM | ? | –
CCOc1ccc(C(=O)O/N=C(\N)c2ccccn2)cc1OCC | – | – | 31.6µM | – | –
O=C(Cc1cnn(-c2ccccc2)c1)c1ccc(O)c(O)c1O | – | · | 35.5µM | ? | ?
Cc1ccccc1-c1noc(CSc2nnc(-c3ccncc3)n2-c2ccc(F)cc2)n1 | · | – | –[9.22 µM] | ? | ·
CCOC(=O)c1ccc(-n2c(CCC(=O)O)ccc2-c2ccc(F)cc2)cc1 | – | – | 12.6µM | – | –
Cc1cc2nc(-c3ccco3)c(Cc3cccc(Cl)c3)n2c(C)c1Br | – | – | 13µM | – | –
Cc1c(C)c2c(C)nn(-c3ccccc3)c2[nH]c1=O | -108.2% | – | ? | – | –
COc1ccc(NC(=O)Cc2ccccc2)cn1 | – | – | – | – | –
CCC(C)Cn1c(/C=C/c2ccccc2)nc2ccccc21 (configuration not stated) | · | – | 14µM | – | ·
Cc1cc(C(=O)C(=O)Nc2nncs2)c(C)n1-c1ccc(Cl)cc1 | · | – | 11.2µM | – | ·
COc1cccc(CNc2nccn(-c3cc(C)cc(C)c3)c2=O)c1 | · | – | 18µM | – | ·
CCOC(=O)c1ccc(NC(=O)CC2C(=O)N(c3ccc(F)cc3)C(=O)N2Cc2ccc3c(c2)OCO3)cc1 (configuration not stated) | · | 40µM | – | – | ·
COC(=O)[C@]12C[C@H](CC(=O)NCC34CC5CC(CC(C5)C3)C4)C(=O)N(Cc3ccco3)C1=C[C@H](C(C)C)O[C@@H]2C1CC1 | · | 25µM | · | · | ·
C/C=C/C1=CC(=O)C[C@H](c2ccc(F)cc2)C1 | – | – | – | – | –
COc1c(C)cc(Br)cc1C(=O)Nc1cccc(-c2nc3ncccc3o2)c1 | – | – | 13µM | – | –
Cc1ccc(NC(=O)COc2ccc(/C=N/NC(=O)CSCc3ccccc3)cc2)cc1 | – | – | – | – | –
COc1ccc(-c2cc(-c3cc(OC)ccc3O)[nH]n2)cc1 | – | – | 25µM | – | –
COc1ccccc1Cn1c(/C=C/c2ccccc2)nc2ccccc21 | – | · | 20µM | – | –
NC(=S)N/N=C/c1cccc(/C=N/NC(N)=S)c1 | – | – | – | – | –
CCc1cccc(CC)c1NC(=O)c1c(C)oc2ccc(O)c(CN3CCN(C)CC3)c12 | · | – | – | – | ·
SMILES | pAkt inh | FUS yeast rescue | TDP-43 yeast inh | Abeta yeast res | aSyn yeast inh
COc1cccc(C(O)c2nc(-c3ccccc3)cs2)c1 (configuration not stated) | – | – | 15.8µM | – | –
CCn1c(=O)c2cc(C(=O)N(C)c3cc(Cl)c(OC)cc3OC)sc2c2ccccc21 | · | – | – | – | ·
CCOc1ccccc1C(=O)N1CC(=O)Nc2ccc(C)cc2C1c1ccccc1 (configuration not stated) | · | – | – | – | ·
Cc1c(Cl)cccc1NC(=S)NCCc1ccccn1 | – | – | – | – | –
COc1ccccc1C(=O)O/N=C(/c1ccncc1)c1ccc([N+](=O)[O-])cc1 | – | · | 28.2µM | – | –
CCN(CC)c1ccc(/C=C(/C#N)c2nc3ccc(C)cc3[nH]2)c(OC(C)C)c1 | · | 8.9µM | ? | – | –
O=C(Nc1ccc(-n2nncc2-c2ccccc2)cc1)c1ccccc1 | · | · | · | · | –
CC(=O)Nc1nc(-c2ccc(Cl)cc2)nc(C)c1C(C)=O | – | – | 35.5µM | – | –
Cc1ccc(Sc2c(O)c3ccccc3n(C)c2=O)cc1 | – | – | 3.2µM | ? | –
CCN(CC)C(=O)CC[C@H]1CC[C@]2(CCCN(c3ccccc3)C2)O1 | · | – | · | · | ·
Cc1ccccc1OCCC(=O)Nc1ccc(F)c(Cl)c1 | – | – | 14µM | – | –
Cc1ccc(CNC(=O)c2ccc3oc(=O)n(Cc4ccccc4)c3c2)cc1 | · | – | – | – | ·
N#Cc1c(Cl)cccc1N1CCSCC1 | – | – | ? | – | –
COc1ccc2nc3oc(C(=O)N4CCCCC4)cc3cc2c1 | – | – | ? | – | –
Nc1ccc2c(c1)Cc1cc(N)c(Br)cc1-2 | – | · | – | – | –
COC(=O)[C@]12C[C@H](CC(=O)NCc3cccc(C(F)(F)F)c3)C(=O)N(Cc3ccc(Cl)cc3Cl)C1=C[C@H](C(C)(C)C)O[C@@H]2C | · | 12.6µM | · | · | ·
CC(=O)Nc1ccc(N2C(=O)CSC2c2c(F)cccc2Cl)cc1 (configuration not stated) | · | – | – | ? | ·
O=C(CSCC(=O)N1CCCc2ccccc21)Nc1nc(-c2ccccc2)cs1 | – | ? | 11.2µM | – | –
Cc1ccc(Cl)cc1N1CCN(C(=O)CCS(=O)(=O)c2ccc3c(c2)oc(=O)n3C)CC1 | · | – | ? | – | ·
COc1ccc(C(O)c2nc(-c3cccc(C(F)(F)F)c3)cs2)cc1 (configuration not stated) | – | ? | 22µM | – | –
COc1ccc(-c2nc(CSCC(=O)NCc3ccccc3Cl)c(C)o2)cc1OC | · | – | 25µM | – | ·
O=C(COC(=O)CNC(=O)C1CCCCC1)NC1CC1 | · | · | · | · | –
CCOC(=O)c1cc(C)n(CC2CCC(C(=O)Nc3cc(OC)cc(OC)c3)CC2)c1C (configuration not stated) | · | – | – | – | ·
COc1ccc(C(=O)NC(=S)NNC(=O)Cc2cccs2)cc1 | – | – | 10µM | 8.91µM | 10µM
CC(=O)/C(=N/Nc1cccc(Cl)c1)N1CCOCC1 | – | – | 18µM | – | –
Cc1ccc(S(=O)(=O)c2nnn3c2nc(N2CCC(C)CC2)c2cc(Cl)ccc23)cc1C | · | – | – | – | ·
Cc1ccc(-c2csc(C(O)c3ccccc3)n2)cc1C (configuration not stated) | – | – | 25.1µM | – | ?
CC(C)Cc1cc(C(=O)N2CCN(c3ccc(F)cc3)CC2)no1 | – | – | 22.4µM | – | –
